Screens (PubChem BioAssay)
B2AR arrestin = qHTS assay of beta-arrestin-biased ligands of beta2-adrenergic receptor. beta-arrestin recruitment to beta2AR, cell-based reporter. Potency, µM (series often up to 46.1 µM), hits mostly activators. 330,000 tested, 0.02% active; active = well fitted curve in the direction sought with a large enough effect; inconclusive = small, poorly fitted or top-dose-only effect, or another doubt; inactive = no such curve, though single readings can be large; an effect the other way counts as inactive or inconclusive; note: nearly all actives have a fitted effect of over 65% in size
Giardia killer = Small Molecules that selectively kill Giardia lamblia: qHTS; Giardia lamblia trophozoite viability; activity change, % at 7.66 µM, hits read low; 340,000 tested, 0.15% active; in the data active = activity change below about -80%; inconclusive = between about -30% and that limit;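 note: parasites exposed to compound for two days anaerobically before the ATP read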
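Viability, read as ATP luminescence: trophozoites at 100 cells/well, compound added, 48 hrs anaerobic at 37 deg C, then 15-30 min room-temperature development before reading.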
GALK inh = qHTS Assay for Inhibitors of Human Galactokinase (GALK); P51570; Purified GALK, Kinase-Glo residual ATP luminescence; 270,000 tested, 0.007% active; Potency, µM (series often up to 57.5 µM), usual class: inhibitors; AID 1868, 2009; active = well fitted curve in the direction sought with a large enough effect; inconclusive = small, poorly fitted or top-dose-only effect, or another doubt; inactive = no such curve, though single readings can be large; an effect the other way counts as inactive or inconclusive
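Galactose (100 uM) and ATP (35 uM) were turned over by 5 nM GALK for 1 h at RT. Kinase-Glo Plus then converted the remaining ATP into a luminescent signal.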
miR-21 act = qHTS Assay for Modulators of miRNAs and/orActivators of miR-21. HeLa miR-21 FLuc reporter, luciferase, 48 h. Potency, µM (top dose mostly 38.3 µM), actives largely listed as activators. 340,000 tested, under 10 active. AID 2288, 2010; active = well fitted curve in the direction sought with a large enough effect; inconclusive = small, poorly fitted or top-dose-only effect, or another doubt; inactive = no such curve, though single readings can be large; an effect the other way counts as inactive or inconclusive;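 note: miR-21 action dims this reporter so a rising signal means less miR-21 action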
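HeLa cells stably expressing CMV-driven firefly luciferase with a downstream miR-21 binding sequence, endogenously expressing miR-21, were treated with titrations (up to about 40uM final) for 48 hours at 37 degree Celsius. Luciferase luminescence was read after lysis.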
FBPA coupling cs = qHTS Assay for Inhibitors of Fructose-1,6-bisphosphate Aldolase from Giardia Lamblia: Coupling assay counterscreen; coupling enzyme system counterscreen, AmpLite Red fluorescence; activity change, negative = inhibition, % at 58.2 µM, hits read low; 290,000 tested, 0.67% active; AID 2472, 2010; in the data active = activity change below about -30%
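Compounds tested against the coupling enzymes alone at 57.5 uM final; readout was AmpLite Red fluorescence (525/598 nm) after 20 min at RT.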
uPA generation = qHTS for Inhibitors of Cell Surface uPA Generation; cell surface uPA generation assay, qHTS; Potency, µM (titrated, usually from 38.3 µM), actives largely listed as inhibitors; 330,000 tested, 0.31% active; AID 540303, 2011; active = well fitted inhibition curve with a large enough effect; inconclusive = small, poorly fitted or top-dose-only effect; inactive = no such curve, though single readings can be large or run the other way; tested in mouse RAW 264.7 cells; note: nearly all actives have a fitted effect of over 55% in size
Casp1 catalase = Concentration-Response Counterscreen for Redox Active Inhibitors of Caspase-1: Catalase; shares compounds with FBPA coupling cs; caspase-1 Ac-WEHD-AFC fluorescence rate, catalase buffer; Potency, µM (top dose mostly 57.5 µM), most hits filed as inhibitors; 30 tested, under 10 active
Casp1 confirm = Confirmation Concentration-Response Assay for Allosteric/Competitive Inhibitors of Caspase-1; shares compounds with FBPA coupling cs; purified caspase-1, fluorogenic substrate cleavage; Potency, µM (titrated, usually from 57.5 µM), most hits filed as inhibitors; 60 tested, 20% active; AID 896, 2007
Casp7 confirm = Confirmation Concentration-Response Assay for Allosteric/Competitive Inhibitors of Caspase-7; recombinant caspase-7, fluorogenic substrate cleavage; Potency, µM (doses to about 57.5 µM), most hits filed as inhibitors; shares compounds with FBPA coupling cs; 60 tested, under 10 active; active = well fitted inhibition curve with a large enough effect in the main read-out, with a control signal flat, not every such curve was filed as active; inconclusive = small, poorly fitted or top-dose-only effect, or a change in a side signal; inactive = no such curve, though single readings can be large or run the other way
CASP7 redox cys = Concentration-Response Counterscreen for Redox Active Inhibitors of Caspase-7: Cysteine; 60 tested, under 10 active; Potency, µM (titrated, usually from 57.5 µM), usual class: inhibitors; AID 908, 2007; shares compounds with FBPA coupling cs; caspase-7 enzyme with cysteine, fluorogenic substrate, redox counterscreen
Casp7 catalase = Concentration-Response Counterscreen for Redox Active Inhibitors of Caspase-7: Catalase. Caspase-7 Ac-DEVD-AFC fluorescence rate, catalase buffer. 30 tested, under 10 active. shares compounds with FBPA coupling cs. Potency, µM (series often up to 57.5 µM), most hits filed as inhibitors
CASP1 redox cys = Concentration-Response Counterscreen for Redox Active Inhibitors of Caspase-1: Cysteine | shares compounds with FBPA coupling cs | recombinant caspase-1, fluorogenic substrate, cysteine buffer | Potency, µM (titrated, usually from 57.5 µM), most hits filed as inhibitors | 60 tested, under 10 active
Of the large screens only hits and unclear results are named; the others gave an inactive call (follow-up assays come after a bar, where shown). Rows were chosen to be rich in hits. Some 0.92% of all compounds tested hit in one or more screens of this group. Unless noted, calls come from the whole dose curve; as a rule, active = well fitted inhibition curve with a large enough effect in the main read-out, with a control signal flat; inconclusive = small, poorly fitted or top-dose-only effect, or a change in a side signal; inactive = no such curve, though single readings can be large or run the other way.

Cc1ccsc1C=Nc1ccc(O)cc1	B2AR arrestin inconclusive, FBPA coupling cs -50 | Casp1 catalase inactive | Casp1 confirm inactive | Casp7 confirm inactive | CASP7 redox cys inactive | Casp7 catalase inactive | CASP1 redox cys inactive
Cc1ccc(N2C(=O)[C@@H]3[C@H](C2=O)C2c4ccccc4C=CN2[C@@H]3C(=O)c2ccco2)c(C)c1 (stereo partly specified)	FBPA coupling cs -42 | Casp1 catalase 32µM | Casp1 confirm 25µM | Casp7 confirm inconclusive | CASP7 redox cys inactive | Casp7 catalase inactive | CASP1 redox cys inactive
COc1ccc2c(c1)C(=O)N(c1ccccc1OC)C(=O)C2	none | Casp1 catalase inconclusive | Casp1 confirm inconclusive | Casp7 confirm inactive | CASP7 redox cys inactive | Casp7 catalase inactive | CASP1 redox cys inconclusive
COc1ccccc1N1C(=O)Cc2ccccc2C1=O	none
Cc1ccc(-n2ncc3c(NNC(=O)c4ccco4)ncnc32)c(C)c1	none
Cc1cccc(NC(=O)C2CCCN(c3nc4ccccc4s3)C2)c1C (stereo unspecified)	none (no result: B2AR arrestin, Giardia killer, GALK inh, FBPA coupling cs, uPA generation)
CCc1ccc(C2c3c(-c4ccccc4O)n[nH]c3C(=O)N2Cc2cccnc2)cc1 (stereo unspecified)	none (no result: B2AR arrestin, Giardia killer, GALK inh, FBPA coupling cs, uPA generation)
O=C(Nc1ccc2c(c1)OCO2)C1CCCN(c2nc3ccccc3s2)C1 (stereo unspecified)	none (no result: uPA generation) | Casp1 catalase inactive | Casp1 confirm inactive | Casp7 confirm inactive | CASP7 redox cys inactive | Casp7 catalase inactive | CASP1 redox cys inactive
COC(=O)c1c(NC(=O)Cc2coc3cc(C)ccc23)sc2c1CCC2	none (no result: B2AR arrestin, Giardia killer, GALK inh, FBPA coupling cs, uPA generation)
CSc1ccc(CCNC(=O)c2ccc(-c3nc(COc4ccc(C)cc4)c(C)o3)cc2)cc1	none (no result: B2AR arrestin, Giardia killer, GALK inh, FBPA coupling cs, uPA generation)
COc1cc(OC)cc(-c2nnc(SCC(=O)N3CCC(C)CC3)o2)c1	none (no result: B2AR arrestin, Giardia killer, GALK inh, FBPA coupling cs, uPA generation)
Cc1ccc(N2C(=O)[C@@H]3[C@H](C2=O)C2c4ccccc4C=CN2[C@@H]3C(=O)c2ccco2)cc1 (stereo partly specified)	FBPA coupling cs -41 | Casp1 confirm 25µM | Casp7 confirm inactive | CASP7 redox cys inactive | CASP1 redox cys inconclusive
COc1ccc2c(c1)Cc1sc(NC(=O)c3cccs3)nc1-2	FBPA coupling cs -35 | Casp1 catalase inconclusive | Casp1 confirm inactive | Casp7 confirm inactive | CASP7 redox cys inactive | Casp7 catalase inactive | CASP1 redox cys inactive
O=c1cnnc(SCCc2ccccc2)[nH]1	none | Casp1 catalase inactive | Casp1 confirm inactive | Casp7 confirm inactive | CASP7 redox cys inactive | Casp7 catalase inactive | CASP1 redox cys inactive
Cc1nnc(N2CCN(C(=O)NC(C)C)CC2)c2nn(-c3ccccc3)c(C)c12	none (no result: B2AR arrestin, Giardia killer, GALK inh, FBPA coupling cs, uPA generation)
O=C(c1ccc(Cl)c(Cl)c1)N(Cc1ccco1)c1ccc(O)cc1	none | Casp1 catalase inactive | Casp1 confirm inactive | Casp7 confirm inconclusive | CASP7 redox cys inconclusive | Casp7 catalase 32µM | CASP1 redox cys inactive
CCOc1ccc(NC(=O)CCn2cccn2)cc1	none (no result: B2AR arrestin, Giardia killer, GALK inh, FBPA coupling cs, uPA generation)
COc1cc(N[C@@H](C)CCCN)c2ncccc2c1	FBPA coupling cs -33 (no result: B2AR arrestin, Giardia killer, GALK inh, miR-21 act, uPA generation) | Casp1 confirm inactive | Casp7 confirm inactive | CASP7 redox cys inactive | CASP1 redox cys inactive
CCN(CC)CCNC(=O)C1CCN(C(=O)c2cnn(-c3ccccc3)c2-n2cccc2)CC1	none (no result: B2AR arrestin, Giardia killer, GALK inh, FBPA coupling cs, uPA generation)
COc1ccc(Cn2c(=O)[nH]c3cc(C(=O)N4CCN(c5ccccc5OC)CC4)ccc3c2=O)cc1	none
COc1ccc(Cn2c(=O)[nH]c3cc(C(=O)N4CCN(Cc5ccccc5)CC4)ccc3c2=O)cc1	none | Casp1 catalase inactive | Casp1 confirm inactive | Casp7 confirm inconclusive | CASP7 redox cys inconclusive | Casp7 catalase inconclusive | CASP1 redox cys inactive
O=C(COC(=O)c1cc(-c2ccco2)nc2ccccc12)NCc1ccc2c(c1)OCO2	none | Casp1 catalase inconclusive | Casp1 confirm inconclusive | Casp7 confirm inconclusive | CASP7 redox cys inactive | Casp7 catalase inactive | CASP1 redox cys inconclusive
COc1cccc(CNC(=O)c2cnc(N3CCCCC3)c3ccccc23)c1	none (no result: B2AR arrestin, Giardia killer, GALK inh, FBPA coupling cs, uPA generation)
